Pf growth 48h: P. falciparum growth inhibition at 48 hours (one generation); Potency, µM (titrated, usually from 28.7 µM), for inactives: at the highest dose activity change, negative = inhibition, actives largely listed as inhibitors; 310,000 tested, 5.9% active; P. falciparum luciferase growth in erythrocytes, 48 h; further: potency means the concentration at half of the fitted maximal effect
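Compounds are pin-transferred into medium, infected erythrocytes (2% hematocrit, 0.1% parasitemia final) are added, and plates sit one parasite generation at 37 C in 5% CO2. Detection reagent is then added and luminescence measured.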
Pf growth 96h: inhibits malaria parasite growth, 96 h. P. falciparum luciferase reporter growth, 96 h. Potency, µM (highest dose often 28.7 µM), for inactives: at the highest dose activity change, negative = inhibition, actives largely listed as inhibitors. 320,000 tested, 6.9% active. AID 504834; further: potency means the concentration at half of the fitted maximal effect
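P. falciparum expressing integrated firefly luciferase grown in erythrocytes (2% hematocrit, 0.05% parasitemia final) with compounds for 96 hours at 37 C, 5% CO2. Growth inhibition read as loss of luminescence after adding luciferase detection reagent.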
HCMV inh: human cytomegalovirus inhibition; HFF cells, HCMV-luciferase reporter, 72 h; active compounds read low; activity change, negative = inhibition, % at 57.5 µM; 410,000 tested, 4.5% active; AID 1259415; in the data active means activity change below about -60%; inconclusive means no clear call, values can overlap the other calls; inactive means above about -39%
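Two-dose cell screen: HFF monolayers treated with compounds and infected with luciferase-expressing HCMV at 1 PFU/cell, 72 h at 37C, then lysed for luciferase measurement.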
Sm TGR inh: S. mansoni TGR enzyme inhibition; Q962Y6; purified TGR, DTNB reduction, TNB absorbance 405 nm; Potency, µM (titrated, usually from 114 µM), inactives show at the highest dose activity change, negative = inhibition, actives largely listed as inhibitors; 360,000 tested, 3% active; AID 485364; further: potency means the concentration at half of the fitted maximal effect; nearly all actives have a fitted effect of over 60% in size
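TGR 20 nM + NADPH 100 uM (dispensed conc.), cpd preinc 15 min RT; start with NADPH (500 uM addition) then DTNB (15 mM addition). Kinetic TNB absorbance, 405 nm filter. Four-parameter Hill fit across titration.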
FBPA Giardia inh: blocks Giardia fructose-bisphosphate aldolase activity; A8B2U2; purified Giardia FBPA; Potency, µM (series often up to 59.6 µM), inactives show at the top dose activity, negative = inhibition, hits mostly inhibitors; 290,000 tested, 0.71% active; further: potency means the concentration at half of the fitted maximal effect; nearly all actives have a fitted effect of over 55% in size
Target sequence (A8B2U2 whole entry, looked up): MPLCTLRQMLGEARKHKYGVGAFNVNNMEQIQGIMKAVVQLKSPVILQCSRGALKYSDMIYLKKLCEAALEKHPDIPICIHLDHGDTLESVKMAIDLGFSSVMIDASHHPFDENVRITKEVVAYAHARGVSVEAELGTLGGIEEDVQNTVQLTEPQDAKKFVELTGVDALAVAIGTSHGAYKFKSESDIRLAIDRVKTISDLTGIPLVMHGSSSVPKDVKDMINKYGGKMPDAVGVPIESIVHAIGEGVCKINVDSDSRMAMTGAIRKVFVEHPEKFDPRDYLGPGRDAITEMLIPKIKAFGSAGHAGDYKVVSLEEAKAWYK
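Giardia FBPA (40 nM reagent) was preincubated 10 min at RT with compound (up to 57.5 uM final), then substrate plus GAPDH/TPI/NAD/arsenate coupling system with diaphorase/resazurin was added; resorufin fluorescence (525/598 nm) was read after 20 min.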
* = called active by the depositor; ? = inconclusive; nt = not tested or not shown. The list is not random: actives were taken first. Their share in the collection is about 14%. Unless noted, the call rests on the fitted dose curve; in most records, active means well fitted curve in the direction sought with a large enough effect; inconclusive means small, poorly fitted or top-dose-only effect, or another doubt; inactive means no such curve, though single readings can be large; an effect the other way counts as inactive or inconclusive. On the % scale 0 is the no-effect control and ±100 the full control effect.

SMILES | Pf growth 48h | Pf growth 96h | HCMV inh | Sm TGR inh | FBPA Giardia inh
CNC(=S)N/N=C(\C)c1ccc(Cl)c(Cl)c1 | ? | ? | -32.3 | 3.1% | -14.2%
O=C(Nc1ccnn1C1CCN(C2CCC2)CC1)c1ccccc1 | -3.3% | 11.7µM* | 12.1 | -17.9% | -8.8%
CN1CCN(C(CNC(=O)C(=O)Nc2ccc3c(c2)OCCO3)c2ccc(F)cc2)CC1 (centres undefined) | ? | ? | -9.9 | -0.6% | nt
COCCCNC(=O)c1c(NC(=O)c2ccco2)n(Cc2ccccc2)c2nc3ccccc3nc12 | ? | nt | ? | -32.5% | ?
Cc1c(C(=O)Oc2ccc(Br)cc2)sc2ncn(Cc3ccccc3F)c(=O)c12 | nt | nt | 12.6 | 4.7% | nt
CC(C)(C)c1csc(NC(=O)c2cccnc2)n1 | ? | 14.7µM* | -31.5 | 11.2% | -0.5%
COC(=O)c1cccc(NC(=S)Nc2ccccc2Cl)c1 | 48.9% | -9.2% | 11.7 | 22.4µM* | -18.2%
COc1ccc(C)cc1NCc1cc(=O)oc2cc(-c3ccccc3)c(O)cc12 | 1.47µM* | 1.04µM* | 31.4 | -14.1% | -26.7%
CC(C)(CN1CCNCC1)NS(=O)(=O)c1ccc(Cl)cc1 | 9.28µM* | ? | -32.5 | -24.7% | nt
COc1ccc(CNC(=O)c2cc3ccccc3oc2=O)cc1 | 29.6% | 151.5% | -24.2 | 12.5% | 6.1%
Nc1c(C(=O)NC2CCCC2)c2nc3ccccc3nc2n1N | -1.1% | 295.4% | -15.2 | -15.6% | -1.5%
O=C(CSc1cn(CCNC(=O)c2ccccc2F)c2ccccc12)Nc1ccc(F)cc1 | nt | nt | -7.7 | -4.0% | nt
Cc1ccc(-c2nc(CN3CCN(C(=O)C4CCCO4)CC3)cs2)cc1 (centres undefined) | -17.9% | 7.2% | -71.3* | -1.3% | nt
CCOC(=O)/C(=N\Nc1cc(Cl)ccc1Cl)N1CCN(CC)CC1 | ? | 3.29µM* | 4.7 | -1.8% | -8.9%
O=C(CC1CS(=O)(=O)CC1CC(=O)Nc1ccc2c(c1)OCCO2)Nc1ccc2c(c1)OCCO2 (centres undefined) | 40.1% | -9.1% | -80.7* | -8.7% | -21.7%
O=C(/C=C/c1ccco1)Nc1ccc(-c2nc3ccccc3[nH]2)cc1 | 4.15µM* | 11.7µM* | ? | -18.4% | 6.3%
CCCCCCCCCCCCCCCCCCNc1ccn(C2OC(COP(=O)(O)OCC3OC(n4cc(F)c(=O)[nH]c4=O)CC3O)C(O)C2O)c(=O)n1 (centres undefined) | nt | nt | -87.9* | nt | nt
COc1cccc(NC(=O)Nc2cc(Cl)ccc2C)c1 | -11.9% | 12.5% | -60.4* | 0.4% | -0.2%
CCCCCCCC1(C)NC(=O)N(c2ccccc2)N1 (centres undefined) | 40.2% | 96.3% | -6.6 | 10.4% | 0.4%
N#Cc1cccc(NC(=O)COc2ccc(-n3ccnc3)cc2)c1 | ? | ? | -26.4 | -0.9% | -0.3%
O=C(Nc1ccc2nc(-c3ccco3)[nH]c2c1)c1cccs1 | 227.5% | ? | -8.7 | 25.1µM* | -16.8%
CCOc1ccc(-c2n[nH]c(C)c2Oc2ccccc2OC)c(O)c1 | 4.15µM* | nt | 25.1 | -12.7% | -5.9%
COCCN(Cc1nc(C2(c3ccc(C)cc3)CCCC2)no1)C(C)C | ? | 13.1µM* | -22.7 | -8.5% | -3.4%
Cc1ccc2nc(-c3ccc(NC(=O)Cc4cccs4)cc3)[nH]c2c1 | ? | 4.15µM* | 25.1 | -13.6% | 3.8%
CCN(N=Nc1cccc([N+](=O)[O-])c1)c1cccc([N+](=O)[O-])c1 | nt | -24.9% | 12.9 | 2.5% | 5.7%
SMILES | Pf growth 48h | Pf growth 96h | HCMV inh | Sm TGR inh | FBPA Giardia inh
CN(C)c1ccc(NC(=O)Nc2nc(C(N)C3CCCCC3)cs2)cc1 (centres undefined) | nt | nt | -11.1 | nt | nt
O=C(NC1(Cc2ccccc2)CCN(CCCc2ccccc2)C1=O)c1ccccc1 (centres undefined) | ? | -14.1% | -98.1* | -2.8% | nt
Cc1cc(C(=O)Nc2ccncc2)c(C)o1 | nt | nt | -21.9 | nt | nt
COc1ccccc1CNc1ncnc2ccc(-c3ccccc3OC)cc12 | nt | nt | nt | nt | -0.5%
Cc1nc(NC(=O)C(C)(C)C)sc1-c1nc(N)sc1-n1cc(-c2ccccc2)nn1 | nt | nt | 1.1 | nt | nt
CCN1CCN(S(=O)(=O)c2ccc(Cl)c(C(=O)NCCc3ccccc3)c2)CC1 | 71.2% | 43.5% | 4.5 | -14.1% | nt
O=C(Nc1ccc(Cl)c(Cl)c1)Nc1cc(C(=O)NC2CC2)ccc1Cl | 13.1µM* | ? | nt | 2.0% | 5.3%
COc1ccccc1OCCCCCc1c(C)n[nH]c1C | ? | ? | -61.4* | 6.1% | -6.4%
Cc1ccccc1CCNC(=O)c1ccc(Cl)c(S(=O)(=O)N2CC(C)OC(C)C2)c1 (centres undefined) | 13.1µM* | 13.1µM* | -88.4* | -25.6% | nt
CCOc1ccccc1NC(=O)c1c(NCc2ccc(C)o2)sc2c1CCCCC2 | nt | nt | 8.2 | 8.91µM* | nt
Cc1ccc(C(=O)N2CCc3cc(CNS(=O)(=O)c4cccs4)ccc32)cc1 | nt | nt | -38.7 | 1.8% | nt
C[C@@H]1CN([C@@H](C)CO)C(=O)c2cc(Br)cnc2O[C@H]1CN(C)C(=O)Cc1cccnc1 | nt | nt | 27.1 | nt | nt
CCOc1ccc(NC(=O)NCCCn2c(C)nc3cc(C)c(C)cc32)cc1 | nt | nt | -22.1 | 14.4% | 0.1%
COc1ccc(CNC(=O)O[C@H]2C[C@@H]3C(=O)N(c4ccccc4)C(=O)[C@@H]3[C@@H]3CN(S(=O)(=O)c4ccc(C)cc4)C[C@]23O)cc1OC | nt | nt | -2.5 | nt | nt
CC(C)(C)c1cc(-n2ccnc2)n2ncc(-c3ccc(Cl)cc3)c2n1 | 80.1% | 55.8% | 15.8 | 8.4% | -2.4%
c1ccc(-c2csc3ncnc(NCC4COc5ccccc5O4)c23)cc1 (centres undefined) | ? | ? | -87.7* | 0.0% | -2.9%

Bioassay records deposited in PubChem by National Center for Advancing Translational Sciences (NCATS).
